# PubChem BioAssay (Tox21)
# Values without a mark were called inactive. Results filed as inconclusive are left out. A call without a number means that no potency is given here. Active and inactive are the calls of the source. Unless noted, calls follow the shape of the full dose curve.
# Columns and labels:
# [1] = Nuclear factor erythroid 2-related factor 2/antioxidant responsive element (Nrf2/ARE) small molecule agonists: qHTS cell viability counter screen in human keratinocytes (AID 1919968; active = well fitted curve in the direction sought with a large enough effect in the repeat runs; an effect the other way counts as inactive or inconclusive; also: nearly all actives have a fitted effect of over 55% in size)
# Outline: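 Viability counter-screen: KeratinoSens reporter cells, DMSO-delivered compounds, 23 h at 37 C, CellTiter-Fluor fluorescence.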
# [2] = Nuclear factor erythroid 2-related factor 2/antioxidant responsive element (Nrf2/ARE) small molecule agonists: luciferase reporter gene qHTS assay in human keratinocytes (AID 1919969); also: nearly all actives have a fitted effect of over 35% in size
# [3] = target: Gonadotropin-releasing hormone receptor (Homo sapiens) (UniProt P30968); test: Human gonadotropin-releasing hormone receptor (GnRHR) small molecule agonists, calcium flux assay in GnRHR-HEK293 cells (AID 1920063); also: nearly all actives have a fitted effect of over 35% in size
# Outline: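 Tox21-format agonist screen using human GnRHR-expressing HEK293 cells and a fluorescent calcium dye; kinetic 3-min fluorescence reading after compound addition, 15-point concentration series run in triplicate.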
# [4] = target: KiSS-1 receptor (Homo sapiens) (UniProt Q969F8); test: Human kisspeptin (KISS1R) small molecule agonists, calcium flux assay in KISS1R-HEK293 cells (AID 1920064; active = well fitted curve in the direction sought with a large enough effect in the repeat runs; an effect the other way counts as inactive or inconclusive)
# Outline: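 Intracellular calcium mobilization in KISS1R-HEK293 cells was recorded by fluorescence (Ex/Em 480/540) for 3 min following compound addition to cells pre-loaded 1 h with calcium dye.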
# [5] = p53 small molecule agonists, cell-based qHTS assay with human liver microsomes (AID 1963577);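 also: p53 response element beta-lactamase reporter cells with liver microsomes plus NADPH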
# Outline: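 HLM-supplemented p53RE-bla reporter assay: 16 h compound exposure at 37 C, microsomes and NADPH each 0.5 mg/mL final, read by fluorescence intensity.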
# [6] = p53 small molecule agonists, cell-based qHTS assay with rat liver microsomes (AID 1963578)
# Outline: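 Quantitative HTS of the Tox21 10K library: p53RE-bla cells, rat liver microsomes plus NADPH at 0.5 mg/mL final each, 16 h at 37 C, beta-lactamase fluorescence detection.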
# [7] = p53 small molecule agonists, cell-based qHTS assay with rat liver microsomes: qHTS cell viability counter screen (AID 1963580); also: nearly all actives have a fitted effect of over 45% in size
# Outline: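 Viability is assessed in parallel with the p53 reporter read: HCT-116 p53RE-bla cells receive compounds plus rat microsomes and NADPH (0.5 mg/mL final apiece), incubate 16 h at 37 C, and then CellTiter-Glo luminescence is recorded.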
# [8] = p53 small molecule agonists, cell-based qHTS assay: qHTS cell viability counter screen (AID 1963581); also: nearly all actives have a fitted effect of over 45% in size; also: potency is read from the fitted curve at half-maximal effect
# Outline: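 Compounds are pinned onto HCT-116 p53RE-bla cells and left 16 h at 37 C. Following the reporter FRET read, ATP is quantified by CellTiter-Glo luminescence after 30 min at room temperature.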
# [9] = p53 small molecule agonists, cell-based qHTS assay (AID 1963582; active = well fitted activation curve with a large enough effect in the signal ratio in the repeat runs, not every such curve was filed as active; the % refers to the signal ratio)
# Outline: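 Agonist activity was scored from beta-lactamase FRET fluorescence in p53RE-bla cells treated 16 h at 37 C with compounds in DMSO, substrate incubation being 2 h at room temperature.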
# [10] = target: 5-hydroxytryptamine receptor 2A (Homo sapiens) (UniProt P28223); test: 5-hydroxytryptamine receptor 2A (HTR2A) small molecule antagonists, cell-based qHTS assay (AID 1963586); also: nearly all actives have a fitted effect of over 45% in size
# Outline: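 Antagonist-mode intracellular calcium assay: DOI (4 nM) added after 5 min compound pre-incubation at room temperature to dye-loaded HTR2A-CHO cells. Fluorescence followed for 3 min, sampled every second.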
# [11] = target: 5-hydroxytryptamine receptor 2A (Homo sapiens) (UniProt P28223); test: 5-hydroxytryptamine receptor 2A (HTR2A) small molecule agonists, cell-based qHTS assay (AID 1963587); also: nearly all actives have a fitted effect of over 30% in size
# Outline: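 CHO cells stably expressing human HTR2A, plated 18 h, loaded with calcium dye 1 h at 37 C. Agonist mode: compounds added and intracellular calcium fluorescence recorded kinetically for 2 min at 1 sec intervals.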
# [12] = target: Muscarinic acetylcholine receptor M1 (Homo sapiens) (UniProt P11229); test: Cholinergic receptor muscarinic 1 (CHRM1) small molecule antagonists, cell-based qHTS assay (AID 1963588); also: nearly all actives have a fitted effect of over 40% in size; also: potency is read from the fitted curve at half-maximal effect
# Outline: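 CHRM1-CHO calcium-flux assay, antagonist mode. Cells were seeded 18 h, dye-loaded 1 h at 37 C and given compound for 5 min at RT, then acetylcholine was added at 50nM. FDSS fluorescence was read 3 min; 15 concentrations, three runs.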
# [13] = cAMP Responsive Elements (CRE) small molecule agonists, cell-based qHTS assay (AID 1963590)
# Outline: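 FRET-based beta-lactamase readout (LiveBLAzer B/G, 2 h RT) quantified CRE activation in HEK 293T CRE-bla cells after 3 h treatment with DMSO-dissolved compounds.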
# [14] = target: Beta-2 adrenergic receptor (Homo sapiens) (UniProt P07550); test: Adrenergic beta2 receptor (ADRB2) small molecule agonists, cell-based qHTS assay (AID 1963593);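 also: CHO cells stably overexpressing human ADRB2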
# Outline: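 CHO cells stably over-expressing ADRB2 were plated overnight at 37C, then dosed with compounds plus a stimulation mix containing 100uM IBMX and 25uM Ro-20-1724 for 0.5hr at room temperature. cAMP was measured by HTRF competition, 1hr.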
# [15] = target: D(2) dopamine receptor (Homo sapiens) (UniProt P14416); test: Dopamine D2 receptor (DRD2) small molecule agonists, cell-based qHTS assay (AID 1963594); also: nearly all actives have a fitted effect of over 35% in size
# Outline: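 HEK293 cells stably expressing human DRD2, pre-treated with PDE inhibitor Ro20-1724 (0.1 mM final) and compound 10 min at room temperature, then stimulated with NKH477 (200nM […]) for 30 min. cAMP read by HTRF (665/620 nm).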
# [16] = target: D(2) dopamine receptor (Homo sapiens) (UniProt P14416); test: Dopamine D2 receptor (DRD2) small molecule antagonists, cell-based qHTS assay (AID 1963595; active = well fitted inhibition curve with a large enough effect in the signal ratio in the repeat runs, with a control signal flat; the % refers to the signal ratio)
# Outline: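 Human DRD2 antagonist qHTS measuring cAMP by HTRF. The cells are exposed to compound for 10 min, then to NKH477 (200 nM) and quinpirole (12 nM) for 30 min at RT, with Ro20-1724 (0.1 mM) present throughout.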
# [17] = p53 small molecule agonists, cell-based qHTS assay with human liver microsomes: qHTS cell viability counter screen (AID 1963579); also: nearly all actives have a fitted effect of over 45% in size
# Outline: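 Viability of p53RE-bla cells is measured as CellTiter-Glo luminescence following a 16 h, 37 C incubation with compound, liver microsomes from human donors and NADPH.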
# [18] = target: Muscarinic acetylcholine receptor M1 (Homo sapiens) (UniProt P11229); test: Cholinergic receptor muscarinic 1 (CHRM1) small molecule agonists, cell-based qHTS assay (AID 1963589); also: nearly all actives have a fitted effect of over 35% in size
# Outline: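 Stable CHRM1-CHO cells (human receptor) were incubated 18 h, dye-loaded for 1 h at 37 C and exposed to test compounds for agonist activity, with calcium-dependent fluorescence followed kinetically.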
# [19] = cAMP Responsive Elements (CRE) small molecule antagonists, cell-based qHTS assay (AID 1963591; active = well fitted inhibition curve with a large enough effect in the signal ratio in the repeat runs, not every such curve was filed as active; the % refers to the signal ratio; also: potency is read from the fitted curve at half-maximal effect)
# Outline: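 qHTS in CRE-bla HEK 293T cells: compound in DMSO, then 0.25 uM NKH477 (final), 3 h at 37 °C/5% CO2; beta-lactamase FRET read-out after 2 h substrate incubation.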
# [20] = target: Beta-2 adrenergic receptor (Homo sapiens) (UniProt P07550); test: Adrenergic beta2 receptor (ADRB2) small molecule antagonists, cell-based qHTS assay (AID 1963592); also: series mostly up to about 92 µM; nearly all actives have a fitted effect of over 50% in size
# Outline: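 Cells (CHO, stable ADRB2 overexpression) incubated 18-20hr at 37C; compounds added from DMSO; agonist mix (1nM isoproterenol, 100uM IBMX, 25uM Ro-20-1724) added; 0.5hr RT; d2-cAMP and anti-cAMP-cryptate added; 1hr RT; 665/615 nm read.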
# Sequence of D(2) dopamine receptor (Homo sapiens) (P14416 whole entry, looked up): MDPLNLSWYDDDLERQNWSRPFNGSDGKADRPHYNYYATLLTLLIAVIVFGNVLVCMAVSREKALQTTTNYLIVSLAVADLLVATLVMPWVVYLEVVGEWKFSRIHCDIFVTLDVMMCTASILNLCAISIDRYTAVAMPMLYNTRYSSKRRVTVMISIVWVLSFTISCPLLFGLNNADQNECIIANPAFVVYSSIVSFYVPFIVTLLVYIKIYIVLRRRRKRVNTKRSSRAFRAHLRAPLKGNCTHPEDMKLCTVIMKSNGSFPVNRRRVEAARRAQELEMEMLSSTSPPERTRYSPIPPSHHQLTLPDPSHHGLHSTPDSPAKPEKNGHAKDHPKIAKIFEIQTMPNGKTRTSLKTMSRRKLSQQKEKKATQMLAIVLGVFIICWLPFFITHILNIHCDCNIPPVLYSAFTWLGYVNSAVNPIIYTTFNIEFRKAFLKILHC
# Sequence of Beta-2 adrenergic receptor (Homo sapiens) (P07550 whole entry, looked up): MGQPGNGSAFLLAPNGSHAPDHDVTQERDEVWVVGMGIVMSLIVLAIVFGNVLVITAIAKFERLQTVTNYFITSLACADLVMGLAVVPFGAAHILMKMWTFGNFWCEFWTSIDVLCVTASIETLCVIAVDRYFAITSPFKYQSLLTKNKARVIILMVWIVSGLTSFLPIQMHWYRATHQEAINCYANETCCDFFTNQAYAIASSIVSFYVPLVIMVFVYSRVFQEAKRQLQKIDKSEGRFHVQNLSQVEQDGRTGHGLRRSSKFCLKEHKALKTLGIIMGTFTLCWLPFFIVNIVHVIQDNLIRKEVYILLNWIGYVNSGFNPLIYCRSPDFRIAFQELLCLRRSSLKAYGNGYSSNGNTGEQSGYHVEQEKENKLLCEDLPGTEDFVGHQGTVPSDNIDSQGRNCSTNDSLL
# Sequence of Muscarinic acetylcholine receptor M1 (Homo sapiens) (P11229 whole entry, looked up): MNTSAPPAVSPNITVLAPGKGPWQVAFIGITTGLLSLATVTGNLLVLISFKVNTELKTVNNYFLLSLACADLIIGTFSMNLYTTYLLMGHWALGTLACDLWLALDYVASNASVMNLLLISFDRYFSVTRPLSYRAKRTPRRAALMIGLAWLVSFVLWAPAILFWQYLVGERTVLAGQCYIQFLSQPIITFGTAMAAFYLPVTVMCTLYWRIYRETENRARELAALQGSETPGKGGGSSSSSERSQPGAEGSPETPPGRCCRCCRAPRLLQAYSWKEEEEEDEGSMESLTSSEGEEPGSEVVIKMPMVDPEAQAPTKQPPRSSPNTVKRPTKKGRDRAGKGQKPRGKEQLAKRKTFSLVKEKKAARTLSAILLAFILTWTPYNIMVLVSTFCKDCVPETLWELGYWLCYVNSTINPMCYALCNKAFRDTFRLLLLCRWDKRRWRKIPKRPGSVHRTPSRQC
# Sequence of Gonadotropin-releasing hormone receptor (Homo sapiens) (P30968 whole entry, looked up): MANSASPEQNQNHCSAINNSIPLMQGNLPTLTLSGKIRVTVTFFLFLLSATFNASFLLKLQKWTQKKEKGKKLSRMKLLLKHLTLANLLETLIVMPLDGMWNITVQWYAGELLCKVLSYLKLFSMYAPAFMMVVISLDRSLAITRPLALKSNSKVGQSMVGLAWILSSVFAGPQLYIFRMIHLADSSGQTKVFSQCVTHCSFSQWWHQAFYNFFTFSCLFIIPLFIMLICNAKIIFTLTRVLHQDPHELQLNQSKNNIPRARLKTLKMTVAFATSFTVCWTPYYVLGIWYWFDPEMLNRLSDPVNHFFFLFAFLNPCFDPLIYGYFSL
# Sequence of 5-hydroxytryptamine receptor 2A (Homo sapiens) (P28223 whole entry, looked up): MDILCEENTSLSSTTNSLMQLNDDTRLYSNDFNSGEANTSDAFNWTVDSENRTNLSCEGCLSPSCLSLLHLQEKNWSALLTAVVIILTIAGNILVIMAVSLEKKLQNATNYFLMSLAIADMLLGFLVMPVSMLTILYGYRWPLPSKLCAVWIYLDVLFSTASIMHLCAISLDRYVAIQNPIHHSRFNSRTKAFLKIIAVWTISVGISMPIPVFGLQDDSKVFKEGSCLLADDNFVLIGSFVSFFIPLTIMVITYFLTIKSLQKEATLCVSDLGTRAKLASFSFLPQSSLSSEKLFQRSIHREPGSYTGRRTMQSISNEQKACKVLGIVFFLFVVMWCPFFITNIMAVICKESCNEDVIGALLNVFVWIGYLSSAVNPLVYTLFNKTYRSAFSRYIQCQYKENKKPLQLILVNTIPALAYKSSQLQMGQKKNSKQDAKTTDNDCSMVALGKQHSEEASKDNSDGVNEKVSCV
# Sequence of KiSS-1 receptor (Homo sapiens) (Q969F8 whole entry, looked up): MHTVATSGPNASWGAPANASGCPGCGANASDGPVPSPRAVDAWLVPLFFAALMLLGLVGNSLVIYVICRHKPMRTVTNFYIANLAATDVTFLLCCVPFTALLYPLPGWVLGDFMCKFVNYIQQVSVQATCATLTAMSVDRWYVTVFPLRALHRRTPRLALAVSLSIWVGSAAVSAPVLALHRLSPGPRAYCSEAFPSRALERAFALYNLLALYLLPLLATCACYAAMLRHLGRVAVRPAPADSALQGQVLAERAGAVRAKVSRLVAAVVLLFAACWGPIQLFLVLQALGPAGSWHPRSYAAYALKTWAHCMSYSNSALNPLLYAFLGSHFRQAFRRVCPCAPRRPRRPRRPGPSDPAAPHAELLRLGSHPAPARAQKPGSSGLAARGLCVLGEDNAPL
Structure (SMILES),Potency [1],Potency [2],Potency [3],outcome [4],Potency [5],Potency [6],Potency [7],Potency [8],Potency [9],Potency [10],Potency [11],Potency [12],Potency [13],Potency [14],Potency [15],Potency [16],Potency [17],Potency [18],Potency [19],Potency [20]
Oc1cccc2[nH]ccc12,inactive,inactive,inactive,inactive,inactive,inactive,inactive,inactive,inactive,inactive,inactive,inactive,inactive,inactive,inactive,inactive,,,,
CCC(=O)c1cccc(Cl)c1,inactive,inactive,inactive,,inactive,inactive,inactive,inactive,inactive,inactive,inactive,inactive,inactive,,inactive,inactive,inactive,inactive,inactive,inactive
CC(C)C(O)C(C)(C)CO (configuration not stated),inactive,inactive,inactive,,inactive,inactive,inactive,3.75 µM (active),inactive,inactive,inactive,487 nM (active),inactive,,inactive,inactive,inactive,inactive,56.2 µM (active),inactive
